Measured values as given in PubChem BioAssay (NCATS).
Records with an inconclusive call do not appear. A call without a number means that no potency is given here. Values without a mark were called inactive. Calls of active or inactive are those of the source. Calls come from the whole dose curve; as a rule, active = well fitted inhibition curve with a large enough effect; inconclusive = small, poorly fitted or top-dose-only effect; inactive = no such curve, though single readings can be large or run the other way.

Assay: qHTS to identify inhibitors of the type 1 interferon - major histocompatibility complex class I in skeletal muscle: primary screen against the NCATS Mechanism Interrogation Plate v5.0 (MIPE) Libary (AID 1347411); note: nearly all actives have a fitted effect of over 65% in size
Conditions: iHSKM cells + IFN-b, HiBiT-tagged MHC-I luminescence, 24 h; series mostly up to 45.8 µM
Method in brief: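 Luminescence from HiBiT-tagged endogenous HLA-B*08:01 served as the MHC class I read-out. CRISPR-engineered C25cl48 human myoblasts received 4.0 ng/ml IFN-beta plus compound for 24 hrs, with an 11-point, 1:3 series topping at 46 uM final.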
Potency is the fitted concentration of half-maximal effect.

| Compound | Potency | activity change, negative = inhibition |
| --- | --- | --- |
| CC[C@@]1(O)C(=O)OCc2c1cc1n(c2=O)Cc2c-1nc1ccccc1c2CCNC(C)C | 0.739 µM (active) |  |
| COc1ccc2[nH]c3c(c2c1)CCN[C@]31CS[C@@H]2c3c(OC(C)=O)c(C)c4c(c3[C@H](COC1=O)N1[C@@H]2[C@H]2c3c(cc(C)c(OC)c3O)C[C@@H]([C@@H]1O)N2C)OCO4 | 0.0535 µM (active) |  |
| CCC(C)CNCC(=O)N1CCc2sccc2C1c1cccc(C)n1 (centres undefined) | inactive |  |
| CS(=O)(=O)c1ccc(-c2cnc(NCc3ccco3)n3cnnc23)cc1 | inactive |  |
| O=c1c(-c2ccc(O)cc2)coc2c([C@@H]3O[C@H](CO)[C@@H](O)[C@H](O)[C@H]3O)c(O)ccc12 | inactive |  |
| CCC(=O)O[C@]1(C(=O)CO)CC[C@H]2[C@@H]3CCC4=CC(=O)CC[C@]4(C)[C@H]3CC[C@@]21C | inactive |  |
| O=S(=O)(Nc1ccc(-c2cccnc2)c2cccnc12)c1cccc(C(F)(F)F)c1 | 8.29 µM (active) |  |
| O=C(O)c1ccccc1-c1ccc(/C=c2\sc3nc4cc(Br)cnc4n3c2=O)o1 | inactive |  |
| O=c1[nH]nc2c3c(cccc13)NC(CN1Cc3ccccc3C1)=N2 | inactive |  |
| O=C([O-])C[O-].[Pt+2] | inactive |  |
| Cc1cc(O)cc2c1[C@]1(C)CC[C@H]3C(C)(C)CCC[C@]3(C)[C@H]1C2 |  | -19.8% [at 5.1 µM] |
| COc1ccc2c(c1)C(c1ccc(F)cc1)=C(CN1CCCC1)CO2 | inactive |  |
| N=C1S/C(=C\c2ccc(-c3ccc4c(c3)C(=O)NC4=O)o2)C(=O)N1c1ccc(Br)cc1 | inactive |  |
| CN1[C@@H]2CCC[C@H]1CC(NC(=O)c1nn(C)c3ccccc13)C2 (some centres undefined) | inactive |  |
